PubChem BioAssay (NCATS)
Values joined by “and” are separate entries in the source; they are usually repeats but may differ in a detail not shown here. Identical values can stand only once. Inconclusive results are not listed. Active and inactive are the calls of the source. Unless noted, calls come from the whole dose curve; as a rule, active = well fitted curve in the direction sought with a large enough effect; inconclusive = small, poorly fitted or top-dose-only effect, or another doubt; inactive = no such curve, though single readings can be large; an effect the other way counts as inactive or inconclusive.

Assays:
[1] = S16 Schwann cell PMP22 intronic element firefly luciferase assay (AID 624032); note: nearly all actives have a fitted effect of over 30% in size; note: potency is the fitted concentration of half-maximal effect;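 for activity change, negative = inhibition: plate controls were DMSO for no effect and PTC124 positive control mean for full effect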
Procedure, shortened: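 Rat S16 Schwann cells stably carrying a PMP22 intronic element-driven Fluc reporter were seeded overnight, then exposed to compounds for 24 h at 37 °C. Luminescence was normalized to PTC124 (positive control) and DMSO (0% activity).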

[2] = S16 Schwann cell PMP22 intronic element beta-lactamase assay (AID 624044; calls by dose curve;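 note: 0% = DMSO and -100% = potassium clavulanate positive control; nearly all actives have a fitted effect of over 15% in size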)
Procedure, shortened: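 Rat S16 Schwann cells with beta-Lac driven by a PMP22 intronic element, compound-treated 24 h at 37 °C. LiveBLAzer FRET B/G read: 460 nm normalized to potassium clavulanate vs DMSO; 535 nm FRET as viability; concentration-effect curves classified.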

[3] = target: Glucagon-like peptide 1 receptor (Homo sapiens) (UniProt P43220); experiment: qHTS of GLP-1 Receptor Agonists: LOPAC Validation (AID 624148);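 note: 0% is about no effect; higher luminescence signal means agonism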
Procedure, shortened: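 HEK293 cells stably co-expressing a cAMP-responsive luciferase reporter and a hypersensitive GLP-1R were plated 12 h at 37 °C and exposed to compounds for 4-6 hr at 37 °C, 5% CO2. Luminescence was read 12 min after adding detection reagent.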

[4] = qHTS assay for small molecule agonists of the antioxidant response element (ARE) signaling pathway (AID 651741; active = well fitted activation curve with a large enough effect in the signal ratio; the % refers to the signal ratio; note: potency is the fitted concentration of half-maximal effect; for activation: % of control where 0% means no effect)
Procedure, shortened: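 ARE-bla HepG2 cells (beta-lactamase reporter under ARE control) were plated at 2,000 cells/well, preincubated 5 h at 37 C/5% CO2, then treated with DMSO-dissolved compounds for 16 h at 37 C; LiveBLAzer B/G FRET substrate added, fluorescence read after 2 h at room temperature.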

[5] = qHTS assay for small molecule activators of the p53 signaling pathway (AID 651743; active = well fitted activation curve with a large enough effect in the signal ratio, not every such curve was filed as active; the % refers to the signal ratio; note: % of control where 0% means no effect); conditions: HCT-116 p53RE-bla, beta-lactamase FRET ratio, 16 h; activation: stronger effect = higher value
Procedure, shortened: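 p53RE-bla HCT-116 cells with a stably integrated beta-lactamase reporter under p53 response elements were plated, rested 5 hours at 37 C/5% CO2, then exposed to compounds in DMSO for 16 hours at 37 C. LiveBLAzer B/G FRET substrate was read after 2 hours at room temperature.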

[6] = qHTS assay for small molecule activators of the nuclear factor-kappa B (NF-kB) signaling pathway (AID 651749; active = well fitted activation curve with a large enough effect in the signal ratio; the % refers to the signal ratio; note: % of control where 0% means no effect); conditions: NF-kB-bla ME-180 cells, beta-lactamase FRET ratio, 16 h; stronger effect = higher value
Procedure, shortened: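 ME-180 cells stably carrying a beta-lactamase reporter under an NF-kB response element were exposed to compound or DMSO vehicle for 16 hr at 37C, 5% CO2. Pathway activation was read by FRET, since reporter expression disrupts FRET.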

[7] = qHTS assay for small molecule disruptors of the mitochondrial membrane potential - 5 hr assay (AID 651755; calls by dose curve; note: % is set by controls: 0 for no effect and ±100 for the full control effect; nearly all actives have a fitted effect of over 40% in size)
Procedure, shortened: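 HepG2 cells, attached overnight at 37C, were exposed to compound or DMSO for 5 hr at 37C, 5% CO2. Mito-MPS dye was then added for 30 min, and fluorescence read at 490/535 nm (monomers) and 540/590 nm (aggregates).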

[8] = target: Tumor necrosis factor (Homo sapiens) (UniProt P01375); experiment: qHTS assay to identify small molecules that stimulate Tumor Necrosis Factor-alpha (TNF-alpha) secretion (AID 651757; active = well fitted curve in the direction sought with a large enough effect in the signal ratio; the % refers to the signal ratio; note: 0% is about no effect)
Procedure, shortened: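 Secreted TNF-alpha from compound-treated THP-1 cells (17 hrs, 37 C) was quantified with a homogeneous time-resolved fluorescence antibody assay.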

[9] = qHTS assay for environmental chemicals that activate the Aryl hydrocarbon Receptor (AhR) signaling pathway (AID 651777); conditions: 1A2-DRE human hepatoma cells, luciferase, 24 h; stronger effect = higher value; note: % of control where 0% means no effect; nearly all actives have a fitted effect of over 15% in size
Procedure, shortened: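 Concentration–response screening used 1,200 1A2-DRE cells per well, 24 hr compound exposure (37 C, 5% CO2), and One-Glo luminescence as the AhR-driven CYP1A2 reporter signal.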

[10] = target: Peroxisome proliferator-activated receptor alpha (Homo sapiens) (UniProt Q07869); experiment: qHTS assay for small molecule agonists of the peroxisome proliferator-activated receptor alpha (PPARalpha) signaling pathway (AID 651778); conditions: PathHunter PPARalpha complementation, chemiluminescence, 6 h; stronger effect = higher value; note: % of control where 0% means no effect
Procedure, shortened: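 Cells plated at 2,000/well and held overnight at 37 C, 5% CO2, then compound added by pin tool for 6 hr; after PathHunter detection reagent and 60 min at room temperature, chemiluminescence from enzyme complementation was read.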

[11] = HTS Assay for Allosteric Antagonists of the Human D2 Dopamine Receptor: Hit Validation in HTRF (AID 624455);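 note: stable D1 dopamine receptor cell line scored for blocking the D1 response; % is set by controls: 0 for no effect and ±100 for the full control effect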
Procedure, shortened: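 Signal from an HTRF read-out in D1-expressing stable cells gave hit activity as inhibition of the D1 response.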

[12] = qHTS assay for small molecule disruptors of the mitochondrial membrane potential - 1 hr assay (AID 651754; calls by dose curve; note: % is set by controls: 0 for no effect and ±100 for the full control effect; nearly all actives have a fitted effect of over 35% in size)
Procedure, shortened: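 Steps: seed HepG2 cells and let attach overnight; pin-transfer compound or vehicle; incubate 1 hr at 37C; add Mito-MPS dye for 30 min; read two-channel fluorescence for monomer and aggregate forms.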

[13] = qHTS assay to identify small molecules that stimulate interleukin-8 (IL-8) secretion (AID 651758; active = well fitted activation curve with a large enough effect in the signal ratio; the % refers to the signal ratio; note: 0% is about no effect)
Procedure, shortened: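 THP-1, 2000 cells/well; cpd 16 h, 37 C; add cryptate + XL665 anti-IL-8 Abs; RT 1-3 h; TR-FRET read.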

[14] = Cytotoxicity counterscreen for NFkB agonists and antagonists (AID 624476); note: % is set by controls: 0 for no effect and ±100 for the full control effect
[15] = qHTS Assay for Identification of Small Molecule Agonists for NFkB Signaling Pathway. (AID 624478);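 note: compounds tested together with TNF alpha at its EC50 of 10 pM; 0% is about no effect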
Procedure, shortened: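 Cells carrying an NFkB response element-driven beta-lactamase gene are co-treated with compound and 10 pM TNF alpha for 5 h, and reporter activity is then read as 460 and 530 nm fluorescence.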

[16] = qHTS Assay for Identification of Small Molecule Antagonists for NFkB Signaling Pathway. (AID 624479; calls by dose curve;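 note: pathway stimulated with TNF alpha; % is set by controls: 0 for no effect and ±100 for the full control effect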)
[17] = Cell Proliferation Assay against the TMD8 Cell Line (AID 651645); conditions: TMD8 DLBCL cell line proliferation/viability; at 46.1 µM (top of the series);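 note: cells exposed to compound for 48 h before reading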
Procedure, shortened: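 TMD8 ABC DLBCL cells, 500 per well in phenol red-free RPMI with 5% FBS, were treated with compound by pin transfer and incubated 48 hours at 37C, 5% CO2. Viability was read by CellTiter-Glo luminescence, normalised to DMSO (100%) and 9.2 uM bortezomib (0%).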

[18] = Cell Proliferation Assay against the HBL1 Cell Line (AID 651646); conditions: HBL1 DLBCL cells; at 46.1 µM (top of the series);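 note: cells exposed to compound for 48 h before reading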
Procedure, shortened: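 500 log-phase HBL1 cells per well in phenol red-free RPMI with 5% FBS were treated with compounds for 48 h at 37 °C, 5% CO2. Viability was read by CellTiter-Glo luminescence, normalized to DMSO (100%) and 9.2 uM bortezomib final (0%).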

[19] = Cell Proliferation Assay against the TMD8 Cell Line (Caspase readout at 16 hrs) (AID 651712)
Procedure, shortened: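 TMD8 cells (500/well) in phenol-red-free RPMI with glutamine, 5% FBS, were exposed to compounds for 16 h at 37 °C. Caspase 3/7 activation was read by Caspase-Glo luminescence; percent activity normalised to DMSO (0%) and 9.2 uM bortezomib final (100%).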

[20] = Cell Proliferation Assay against the TMD8 Cell Line (Caspase readout at 8 hrs) (AID 651713)
Procedure, shortened: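 Percent activity derived from Caspase-Glo signal, DMSO set to 0% and bortezomib (9.2 uM final) to 100%. TMD8 cells were exposed to compound for 8 h in RPMI with 5% FBS.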

Chain of Tumor necrosis factor (Homo sapiens) (P01375 whole entry, looked up): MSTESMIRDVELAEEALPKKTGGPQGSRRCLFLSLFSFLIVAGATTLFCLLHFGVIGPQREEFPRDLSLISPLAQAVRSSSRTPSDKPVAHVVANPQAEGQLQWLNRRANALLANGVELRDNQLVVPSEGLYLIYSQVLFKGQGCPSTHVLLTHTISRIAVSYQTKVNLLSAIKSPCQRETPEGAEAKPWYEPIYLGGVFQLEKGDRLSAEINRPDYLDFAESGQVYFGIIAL
Chain of Glucagon-like peptide 1 receptor (Homo sapiens) (P43220 whole entry, looked up): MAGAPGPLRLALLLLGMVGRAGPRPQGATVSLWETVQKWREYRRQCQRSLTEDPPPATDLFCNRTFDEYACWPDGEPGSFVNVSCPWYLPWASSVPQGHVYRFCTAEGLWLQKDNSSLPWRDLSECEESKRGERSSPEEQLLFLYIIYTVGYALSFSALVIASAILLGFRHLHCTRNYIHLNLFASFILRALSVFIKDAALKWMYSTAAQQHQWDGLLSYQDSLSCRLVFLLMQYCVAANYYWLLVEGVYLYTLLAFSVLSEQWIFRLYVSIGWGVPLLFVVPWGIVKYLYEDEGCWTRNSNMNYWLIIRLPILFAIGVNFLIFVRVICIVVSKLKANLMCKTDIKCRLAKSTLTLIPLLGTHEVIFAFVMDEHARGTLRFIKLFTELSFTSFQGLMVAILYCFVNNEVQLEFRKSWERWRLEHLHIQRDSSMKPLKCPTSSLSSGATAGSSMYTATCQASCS
Chain of Peroxisome proliferator-activated receptor alpha (Homo sapiens) (Q07869 whole entry, looked up): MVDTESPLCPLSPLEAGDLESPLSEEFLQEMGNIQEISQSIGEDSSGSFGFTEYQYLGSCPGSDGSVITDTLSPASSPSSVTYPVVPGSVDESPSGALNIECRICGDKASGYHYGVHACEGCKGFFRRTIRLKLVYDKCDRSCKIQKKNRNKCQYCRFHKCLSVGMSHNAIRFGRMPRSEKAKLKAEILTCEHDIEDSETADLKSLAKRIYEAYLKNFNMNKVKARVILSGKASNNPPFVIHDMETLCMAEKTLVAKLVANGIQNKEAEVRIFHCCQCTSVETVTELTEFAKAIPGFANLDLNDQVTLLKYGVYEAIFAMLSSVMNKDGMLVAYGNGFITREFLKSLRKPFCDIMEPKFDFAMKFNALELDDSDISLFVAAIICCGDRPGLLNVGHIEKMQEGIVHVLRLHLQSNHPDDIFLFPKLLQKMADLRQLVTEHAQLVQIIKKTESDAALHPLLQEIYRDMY

NCCc1ccc(O)cc1
inactive: Potency [1] | outcome [2] | outcome [3] | Potency [4] | activation [5] -2.23% | activation [6] -0.88% | Potency [7] | outcome [8] | activation [9] -0.313% | max response [10] -1.42%

COc1cccc([C@@]2(O)CCCC[C@@H]2CN(C)C)c1
inactive: Potency [1] | outcome [2]

COc1ccc2c(c1OC)C(=O)O[C@H]2[C@@H]1c2cc3c(cc2CCN1C)OCO3
inactive: Potency [1] | outcome [2] | outcome [3] | Potency [11]

C=C(C)[C@H]1CN[C@H](C(=O)O)[C@H]1CC(=O)O
inactive: Potency [1] | outcome [3] | Potency [11]

COC(=O)C(c1ccccc1)C1CCCCN1 (configuration not stated)
inactive: Potency [1] | outcome [2] | activation [5] -1.5% and -3.75% | activation [6] 0.137% and 0.745% | Potency [12] | Potency [7] | outcome [8] | outcome [13] | activation [9] 0.112% and -0.732% | max response [10] -1.82% and 0.192%

CN1CCC(O)(c2ccc(F)cc2)C(C(=O)c2ccc(F)cc2)C1 (configuration not stated)
inactive: Potency [1] | outcome [2]

Cc1ncsc1CCCl
inactive: Potency [1] | outcome [3] | Potency [11]

CN1C(=O)CCS(=O)(=O)C1c1ccc(Cl)cc1 (configuration not stated)
inactive: Potency [1] | outcome [3] | Potency [11]

CCOP(=S)(OCC)Oc1ccc2c(C)c(Cl)c(=O)oc2c1
active: Potency [1] 8.09 µM
inactive: outcome [2] | activation [5] -4.7% | max response [10] -4.26%

CCCCC/C=C\C/C=C\C/C=C\C/C=C\CCCC(=O)NCC(=O)O
inactive: activity change, negative = inhibition [1] -9.07% [at 5.34 µM] | outcome [3] | Potency [11]

Cc1nnc2n1-c1ccc(Cl)cc1C(c1ccccc1Cl)=NC2
inactive: Potency [1] | outcome [2]

O=C1c2ccccc2C(=O)C1C(=O)C(c1ccccc1)c1ccccc1
active: Potency [4] 61.1 µM
inactive: Potency [1] | outcome [2] | activation [5] 23.1% | activation [6] -1.82% | activation [9] 5.81% | max response [10] -1.83%

O=c1[nH]oc2c1CCNC2
inactive: Potency [1] | outcome [3] | Potency [11]

CCCCCCCCCC(=O)O[C@H]1CC[C@H]2[C@@H]3CCC4=CC(=O)CC[C@@H]4[C@H]3CC[C@]12C
inactive: Potency [1] | outcome [2]

Nc1ccc([As](=O)(O)O)cc1
inactive: Potency [1] | outcome [2] | Potency [4] | activation [5] -0.538% | activation [6] -0.596% | max response [10] -1.85%

O=C(CCCN1CCC2(CC1)C(=O)NCN2c1ccccc1)c1ccc(F)cc1
inactive: Potency [1] | outcome [2] | outcome [3] | Potency [11]

C[C@]12CC[C@@H]3c4ccc(OC(=O)N(CCCl)CCCl)cc4CC[C@H]3[C@@H]1CC[C@@H]2O
inactive: Potency [1] | outcome [2]

Cc1nnc2n1-c1ccc(Cl)cc1C(c1ccccc1)=NC2
inactive: Potency [1] | outcome [2]

CC(C)c1cccc(C(C)C)c1O
inactive: Potency [1] | outcome [2] | outcome [3] | Potency [11] | Potency [4] | activation [5] 0.635% | activation [6] 1.44% | Potency [12] | Potency [7] | outcome [8] | activation [9] 0.116% | max response [10] -5.67%

CC(C)(C)NCC(O)c1ccccc1Cl (configuration not stated)
inactive: Potency [1] | Potency [11]

CCCC(C)(COC(N)=O)COC(N)=O
inactive: Potency [1] | outcome [2] | Potency [4] | activation [5] 1.72% and -1.16% | activation [6] 0.11% and -1.2% | Potency [12] | Potency [7] | outcome [8] | activation [9] 1.18% and -0.314% | max response [10] -0.626% and -5.23%

COP(=S)(OC)SCN1C(=O)c2ccccc2C1=O
inactive: Potency [1] | outcome [2] | activation [5] 6.79% | activation [6] -2.37% | activation [9] -1.4% | max response [10] -0.635%

O=C1Nc2ccc(Cl)cc2C(c2ccccc2Cl)=NC1O (configuration not stated)
inactive: Potency [1] | outcome [2]

O=P1(N(CCCl)CCCl)NCCCO1 (configuration not stated)
108%: viability, percent of control [18]
inactive: Potency [1] | outcome [3] | Potency [11] | outcome [14] | outcome [15] | outcome [16] | outcome [19] | outcome [20] | Potency [4] | activation [5] -1.12% and -2.77% | activation [6] -0.934% and -1.34% | outcome [8] | activation [9] 0.318% and -1.16% | max response [10] 7.32% and -1.68%
114%: viability (% of control) [17]

Clc1ccc(C(c2ccc(Cl)cc2)C(Cl)(Cl)Cl)cc1
inactive: outcome [2] | activation [5] 2.65% | activation [6] 2.81% | Potency [12] | Potency [7] | outcome [8] | activation [9] 0.0892% and -0.298% | max response [10] 4.34% and 1.18%
active: Potency [1] 10.2 µM | Potency [4] 66.8 µM

C[C@]12CCC(=O)C=C1CC[C@@H]1[C@@H]2CC[C@]2(C)C(=O)CC[C@@H]12
inactive: Potency [1] | outcome [2] | activation [5] -1.07% and 0.979% | Potency [12] | Potency [7] | outcome [8] | activation [9] 2.9% and -2.01% | max response [10] -0.773% and -1.33%

O=C1Nc2ccc(Cl)cc2C(c2ccccc2)=NC1O (configuration not stated)
inactive: Potency [1] | outcome [2]

Clc1ccc2c(c1)C(c1ccccc1)=NCc1nncn1-2
inactive: Potency [1] | outcome [2]
